ChEMBL document CHEMBL4513216, “Probing the Open Global Health Chemical Diversity Library for Multistage-Active Starting Points for Next-Generation Antimalarials” (ACS Infect Dis, 2020)
Among all 69,000 compounds or so, about 8,600 (12%) showed an effect of 50% or more. Many of the other results were omitted from the sample, so strong results are more common in it than they were.

Each compound was assayed on Plasmodium berghei (assay: Screen against P. berghei liver stage (PbLuc), transformed with Luciferase, at 10uM). Conditions: tested at 10 uM.
Format: functional, HepG2

Compound	INHIBITION [%]
O=C(CCN1CCOC1=O)Nc1cnn(-c2ccccc2Cl)c1	13.3
CCN(C(=O)CN1CCCC1c1ccc(OC)cc1)c1ccccc1 (centres undefined)	-47.9
COc1ccccc1Cc1nnc(SCCS(C)(=O)=O)o1	53.8
COC1CCCN(C(=O)NCC(C)(C)SC)C1 (centres undefined)	32
CN(Cc1cccnc1)C1CC2(CCN(C(=O)c3cscn3)CC2)C1	-18.5
O=C(NCc1cn2c(n1)SCC2)c1cn(CCN2CCCCC2)nn1	21
CCCc1noc(C(C)N2CCN(Cc3nc(C)c(C)o3)CC2)n1 (centres undefined)	-12.25
Cc1nc(C)n(C2CCCN(C(=O)c3c(C)nn4cccnc34)C2)n1 (centres undefined)	26.4
COc1ccccc1OC1CCN(C(=O)c2cccc(O)c2C)CC1	19.3
CC1CN(C)CCN1C(=O)c1ccc(-n2cnnc2)cc1 (centres undefined)	66.1
CCC(C)[C@H](N)c1nnc(SCC(=O)Nc2cc(C)ccc2C)o1 (some centres undefined)	22.2
Cc1cccc(C(=O)N2CCC3(CC(C(=O)N(C)C(C)C)=NO3)C2)c1 (centres undefined)	6.72
CC(C)[C@H](NC(=O)N1CCC(Cc2ccccc2)CC1)C(=O)O	31.3
CN1CCCC[C@@H]2[C@H]1[C@@H](c1ccccc1)CCN2C(=O)c1ccncc1	-4.51
CSc1ccccc1C(=O)NCCCN1CCc2ccccc2C1	5.03
Cc1cccc(CN2C(=O)CO[C@@H]3CN(C4CCOCC4)C[C@H]32)c1	-18.2
CC(C)N(C)C(=O)C1CCC(=O)N(CCc2cccc(F)c2)C1 (centres undefined)	52.3
CN(C)CCN1C(=O)CCC12CCCN(C(=O)c1ccncc1F)C2 (centres undefined)	-24.1
COCC(=O)N1C[C@H]2CN(Cc3cccc(F)c3)C(=O)[C@H]2C1	50.9
Cc1nn(C)c(Cl)c1CNCc1cccnc1N1CCCCC1	-13
Cc1cc(N2CCC(O)(C(=O)O)CC2)nc2ccccc12	32.2
O=C1CN(C(=O)c2cc3c(F)cc(Br)cc3[nH]2)CCN1	-44.2
CCOCCN1CCN(CC2(O)CCCCC2)CC1	10.6

Compound	INHIBITION [%]
CCOC(=O)Cn1cccc(S(=O)(=O)N2CCCC2)c1=O	-2.92
COC(=O)C(C)(C)NC(=O)c1cnc(Cc2ccc(F)cc2)s1	92.8
CS(=O)(=O)N1CCCC1c1ccnc2nccn12 (centres undefined)	10.3545
COc1cc(F)c(NC(=O)N(C)Cc2cc(C)on2)cc1F	52.6
CCCOc1cc(C)ccc1NC(=O)N(C)Cc1cnn(C)c1	38.5
CC[C@@H]1N(CC2CCOCC2)CCC[C@]12CCC(=O)N2	49.7
CCC(=O)N1CCC2(CC1)CC(CC(=O)N(C)C)c1ccc(F)cc12 (centres undefined)	51.2
Cc1nnsc1C(=O)N1CCCC(n2nnc3cc(F)ccc32)C1 (centres undefined)	52
CCS(=O)(=O)N1CCc2c(cccc2NCc2ncc[nH]2)C1	27.6
CCN(CC)Cc1nc2c(o1)CN(C(=O)c1ccncc1F)C2	3.17
Fc1ccc(C2CN(c3ncnc4nc[nH]c34)CCO2)cc1 (centres undefined)	-28.6
O=C(NS(=O)(=O)c1ccc(F)cc1)C1CCOc2ccccc21 (centres undefined)	48.5
COCCOCC(=O)N1C[C@@H]2CC[C@H](Oc3ccccc3)[C@@H]2C1	7.52
Cc1cnn(CC2CN(CC(=O)N(C)Cc3cccs3)CCO2)c1 (centres undefined)	35.3
CCc1ccc(S(=O)(=O)NCCC(O)c2ccoc2)s1 (centres undefined)	15.4
CC(C)C[C@H](NCc1cc(O)c2cccc(F)c2n1)C(N)=O	3.03
COC(=O)C1=C(C)N=C2SCC(=O)N2C1c1cnn(C)c1C (centres undefined)	22.6
O=C(Nc1nncs1)NC1CCN(Cc2ccccc2)C1 (centres undefined)	12.433
Cc1ccsc1CN1CC[C@H]2O[C@H](C(=O)N3CCCO3)CC[C@H]21	-18.4
Cc1ccccc1N1CC2(CCN(S(=O)(=O)c3cccs3)C2)CC1=O (centres undefined)	35.7
Cc1ccc(CN2C(=O)CCC2C(=O)Nc2cnn(C)c2)o1 (centres undefined)	36.7
Cc1nc2cc(O)nn2c(C)c1CCC(=O)NCCc1nccn1C	30.6
O=C(CN1CCC(C(=O)c2cc(F)ccc2F)CC1)NC1CCCC1	51.3

Compound	INHIBITION [%]
CC(NC(=O)NCCCN(C)S(C)(=O)=O)c1cccnc1 (centres undefined)	-9.37
CCOC(=O)[C@H]1CNC[C@@H]1C(=O)OCC	0.868
COCCN(C)C[C@H]1C[C@H](CO)CN(C(=O)c2ccn(C)c(=O)c2)C1	11.7
CC(C)c1ccc2c(c1)C1(CC(=O)Nc3[nH]ncc31)C(=O)N2C (centres undefined)	17.7
C[C@@H]1CN(CCC(=O)NCc2ccccc2Cl)CC[C@@]1(O)C1CCC1	41.4
CN(CCOc1cccc(S(C)(=O)=O)c1)c1ccccc1	81.1
CNC(=O)N1CCc2nc(C(=O)Nc3cccnc3)sc2CC1	42.6
CCc1ccc(C(=O)N2CCCC2c2nnc3n2CCCCC3)o1 (centres undefined)	57.7
Nc1cc2c(nn1)CCN(C(=O)CCc1ccc3c(c1)OCO3)C2	32.9
Cc1cc(N(C)C)nc(C2(C)CCCN2C(=O)c2ccn(C)n2)n1 (centres undefined)	36.4
CCCc1nnc(N2CCC(N3CCCC3)CC2)o1	79.8
c1cncc(CC2CN(c3cccnc3)CCO2)c1 (centres undefined)	-43
Cc1ccc(N2CCC3(CCCN(C(=O)c4cccnc4)C3)C2)nn1 (centres undefined)	53.5
CS(=O)(=O)NCC(=O)NC1CCCN(c2ccccn2)C1 (centres undefined)	7.605
CCC(=O)N1CCCC(c2ncc3c(n2)CCN(C)C3)C1 (centres undefined)	10
CC(C)CN1CCCC1c1ccc(C(=O)Nc2cn(C)nn2)s1 (centres undefined)	47.9
COc1ccc(N2CCN(C(=O)C(C)n3cc(Br)cn3)CC2)cc1 (centres undefined)	30
c1cnc(N2CCOCC3(CN(Cc4nccs4)CCO3)C2)nc1 (centres undefined)	-34.7
COCC(=O)NCc1cccc(OCCN(C)C2CCOCC2)c1	88.1
COc1nc2cc(C)ccc2cc1CN(C)Cc1cc(C)[nH]n1	36.1
Cc1cc(C)nc(C2CCCN2S(=O)(=O)N2CCOCC2)n1 (centres undefined)	43.4
Cc1[nH]c2ccc(CNC(=O)c3ccc(CN4CCCC4)o3)cc2c1C	40.3
CNC(=O)CN(C)c1nc(-c2ccc(C(N)=O)cc2)nc2c1CCNC2	10.3
